Reference: PubChem BioAssay (NCATS)
Records with an inconclusive call do not appear. Calls of active or inactive are those of the source. The call rests on the fitted dose curve; in most records, active means well fitted inhibition curve with a large enough effect; inconclusive means small, poorly fitted or top-dose-only effect; inactive means flat fitted curve, though single readings scatter.

How the values were obtained:
[1] = target: Luciferin 4-monooxygenase (Photinus pyralis) (UniProt P08659); assay: Biochemical firefly luciferase enzyme assay for NPC (AID 624030);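 further: purified P. pyralis luciferase at 10 nM with luciferin and ATP substrate; nearly all actives have a fitted effect of over 70% in size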
Sequence of Luciferin 4-monooxygenase (Photinus pyralis) (P08659 whole entry, looked up): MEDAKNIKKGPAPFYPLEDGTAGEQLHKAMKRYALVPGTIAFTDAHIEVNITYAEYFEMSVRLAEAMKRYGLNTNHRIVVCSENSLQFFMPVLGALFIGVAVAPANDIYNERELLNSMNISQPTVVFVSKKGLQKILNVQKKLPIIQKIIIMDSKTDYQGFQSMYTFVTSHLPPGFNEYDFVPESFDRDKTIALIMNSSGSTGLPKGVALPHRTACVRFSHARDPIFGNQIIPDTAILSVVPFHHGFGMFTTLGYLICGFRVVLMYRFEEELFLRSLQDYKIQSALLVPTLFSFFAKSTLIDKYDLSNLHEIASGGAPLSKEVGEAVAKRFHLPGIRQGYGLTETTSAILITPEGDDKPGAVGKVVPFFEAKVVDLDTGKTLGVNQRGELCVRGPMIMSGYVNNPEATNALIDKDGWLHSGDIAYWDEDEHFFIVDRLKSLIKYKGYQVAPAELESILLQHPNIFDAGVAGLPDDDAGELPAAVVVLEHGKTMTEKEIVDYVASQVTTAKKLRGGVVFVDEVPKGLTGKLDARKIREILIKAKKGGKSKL
Outline: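 Direct inhibition of firefly luciferase enzyme (10 nM final, 50 mM Tris Acetate) assessed by luminescence within 5 minutes. Percent activity scaled between DMSO and PTC124 positive control, with concentration-effect curves classified by fit quality and response.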

[2] = tested on: 7G8; assay: qHTS profiling for inhibitors of Plasmodium falciparum proliferation (AID 504749); further: nearly all actives have a fitted effect of over 60% in size; further: potency means the concentration at half of the fitted maximal effect; details: P. falciparum in erythrocytes, SYBR Green DNA, 72 h; series mostly up to 28.7 µM
Outline: (§1)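 Infected RBCs, 0.3% parasitemia/2.5% Hct final; cpd 72 h, 37 C, 5% CO2; lysis buffer with saponin/triton/SYBR Green I, o/n RT dark; FI 485/535; norm. to artemisinin (0.29 uM) and DMSO.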

[3] = tested on: ATS95; assay: as above; details: P. falciparum in erythrocytes, SYBR Green DNA, 72 h; series mostly up to 28.7 µM
Outline: as §1

[4] = tested on: C2A; assay: as above; details: P. falciparum in erythrocytes, SYBR Green DNA, 72 h; series mostly up to 28.7 µM
Outline: as §1

[5] = tested on: CP192; assay: as above; details: P. falciparum in erythrocytes, SYBR Green DNA, 72 h; series mostly up to 28.7 µM
Outline: as §1

[6] = tested on: CP203; assay: as above; details: P. falciparum in erythrocytes, SYBR Green DNA, 72 h; series mostly up to 28.7 µM
Outline: as §1

[7] = tested on: CP211; assay: as above; details: P. falciparum in erythrocytes, SYBR Green DNA, 72 h; series mostly up to 28.7 µM
Outline: as §1

[8] = tested on: CP247; assay: as above; details: P. falciparum in erythrocytes, SYBR Green DNA, 72 h; series mostly up to 28.7 µM
Outline: as §1

[9] = tested on: CP262; assay: as above; details: P. falciparum in erythrocytes, SYBR Green DNA, 72 h; series mostly up to 28.7 µM
Outline: as §1

[10] = tested on: CP268; assay: as above; details: P. falciparum in erythrocytes, SYBR Green DNA, 72 h; series mostly up to 28.7 µM
Outline: as §1

[11] = tested on: CP269; assay: as above; details: P. falciparum in erythrocytes, SYBR Green DNA, 72 h; series mostly up to 28.7 µM
Outline: as §1

[12] = tested on: CP291; assay: as above; details: P. falciparum in erythrocytes, SYBR Green DNA, 72 h; series mostly up to 28.7 µM
Outline: as §1

[13] = tested on: CP305; assay: as above; details: P. falciparum in erythrocytes, SYBR Green DNA, 72 h; series mostly up to 28.7 µM
Outline: as §1

[14] = tested on: ECU; assay: as above; details: P. falciparum in erythrocytes, SYBR Green DNA, 72 h; series mostly up to 28.7 µM
Outline: as §1

[15] = tested on: GB4; assay: as above; details: P. falciparum in erythrocytes, SYBR Green DNA, 72 h; series mostly up to 28.7 µM
Outline: as §1

[16] = tested on: HB3; assay: as above; details: P. falciparum in erythrocytes, SYBR Green DNA, 72 h; series mostly up to 28.7 µM
Outline: as §1

[17] = tested on: PAD; assay: as above; details: P. falciparum in erythrocytes, SYBR Green DNA, 72 h; series mostly up to 28.7 µM
Outline: as §1

[18] = tested on: SC27B; assay: as above; details: P. falciparum in erythrocytes, SYBR Green DNA, 72 h; series mostly up to 28.7 µM
Outline: as §1

[19] = tested on: TAB113; assay: as above; details: P. falciparum in erythrocytes, SYBR Green DNA, 72 h; series mostly up to 28.7 µM
Outline: as §1

[20] = tested on: TAB165; assay: as above; details: P. falciparum in erythrocytes, SYBR Green DNA, 72 h; series mostly up to 28.7 µM
Outline: as §1

Measured: Potency

O=C1[C@@H]2C[C@@H]3C[C@H]1C[C@@](O)(C3)C2
inactive: all assays above

CC(C)C[C@@H](NC(=O)[C@@H](Cc1ccccc1)NC(=O)c1cnccn1)B(O)O
inactive: [1]
active: [2] 39.8 nM | [3] 112 nM | [4] 112 nM | [5] 190 nM | [6] 338 nM | [7] 757 nM | [8] 126 nM | [9] 120 nM | [10] 135 nM | [11] 151 nM | [12] 151 nM | [13] 757 nM | [14] 126 nM | [15] 120 nM | [16] 79.4 nM | [17] 141 nM | [18] 141 nM | [19] 100 nM | [20] 70.8 nM

C=C1[C@@H]2CC[C@H](C2)C1(C)C
inactive: all assays above

OCCOC[C@H]1O[C@H](OCCO)[C@H](OCCO)[C@@H](OCCO)[C@@H]1OCCO (tested in a mixture with another compound)
not listed: [19]
inactive: all other assays above

C=NC(C(=O)NC1C(=O)N2C1SC(C)(C)C2C(=O)O)c1ccccc1 (configuration not stated)
inactive: all assays above

O=C(OC[C@@H]1O[C@@](O)(COC(=O)c2cccnc2)[C@H](OC(=O)c2cccnc2)[C@H]1OC(=O)c1cccnc1)c1cccnc1
inactive: all assays above

CC[C@@]1(O)C[C@H](O[C@H]2C[C@@H](N(C)C)[C@@H](O[C@H]3C[C@@H](O)[C@@H](O[C@H]4CCC(=O)[C@@H](C)O4)[C@@H](C)O3)[C@@H](C)O2)c2c(cc3c(c2O)C(=O)c2c(O)cccc2C3=O)[C@H]1C(=O)OC
active: [2] 39.8 nM | [3] 316 nM | [4] 178 nM | [5] 1070 nM | [6] 849 nM | [7] 849 nM | [8] 251 nM | [9] 757 nM | [10] 953 nM | [11] 849 nM | [12] 849 nM | [13] 601 nM | [14] 355 nM | [15] 601 nM | [16] 141 nM | [17] 178 nM | [18] 316 nM | [19] 199 nM | [20] 141 nM
inactive: [1]

CNC(=O)C(N)CSC(C)C1=C(C)c2cc3[n-]c(cc4nc(cc5[n-]c(cc1n2)c(C)c5CCC(=O)O)C(CCC(=O)O)=C4C)c(C)c3C(C)SCC(N)C(=O)NC.[Fe+2] (configuration not stated)
inactive: all assays above

CC1OC(OC2CCC3(C)C(CCC4C3CC(O)C3(C)C(C5=CC(=O)OC5)CCC43O)C2)CC(O)C1OC1CC(O)C(OC2CC(O)C(OC3OC(CO)C(O)C(O)C3O)C(C)O2)C(C)O1 (configuration not stated)
inactive: all assays above

COc1cccc(OC)c1C(=O)NC1C(=O)N2C1SC(C)(C)C2C(=O)O (configuration not stated)
inactive: all assays above

CC(C)(C)C(=O)OCC(=O)C1CCC2C3CCC4=CC(=O)CCC4(C)C3CCC12C (configuration not stated)
inactive: all assays above

OCCN1CC(O)C(O)C(O)C1CO (configuration not stated)
inactive: all assays above

CC1(C)C2CC[C@]1(C)[C@@H](O)C2
inactive: all assays above

OC[C@@H]1O[C@](CO)(O[C@H]2O[C@H](CO)[C@@H](O)[C@H](O)[C@H]2O)[C@H](O)[C@H]1O
inactive: all assays above

OCC1O[C@@H](O[C@@H]2C(CO)OC(O)C(O)C2O)C(O)C(O)C1O (some centres not stated)
inactive: all assays above

O=C1NC(=O)C2C3C=CC(C3)C12 (configuration not stated)
inactive: all assays above

CCCCCCCCCCCC(=O)OCC(O)C1OCC(O)C1O (configuration not stated)
inactive: all assays above

CC1(C)SC2C(NC(=O)C(C(=O)O)c3ccccc3)C(=O)N2C1C(=O)O (configuration not stated)
inactive: all assays above

CCN1CCN(C(=O)NC(C(=O)NC2C(=O)N3C(C(=O)O)=C(CSc4nnnn4C)CSC23)c2ccc(O)cc2)C(=O)C1=O (configuration not stated)
inactive: all assays above

NC[C@@H]1O[C@H](OC2[C@@H](CO)O[C@@H](OC3[C@H](O)[C@H](N)C[C@H](N)[C@H]3OC3O[C@H](CO)[C@@H](O)[C@H](O)[C@@H]3N)[C@H]2O)C(N)[C@H](O)[C@@H]1O (some centres not stated)
inactive: all assays above

O=C(O)CC(O)CC(O)/C=C/c1c(C2CC2)nc2ccccc2c1-c1ccc(F)cc1 (configuration not stated)
inactive: all assays above

CCCCN1CC(O)C(O)C(O)C1CO (configuration not stated)
inactive: all assays above

C/C1=C2/[N-]C(C(CC(N)=O)[C@@]2(C)CCC(=O)NCC(C)OP(=O)([O-])O[C@H]2[C@@H](O)[C@@H](n3cnc4cc(C)c(C)cc43)O[C@@H]2CO)[C@]2(C)N=C(/C(C)=C3N=C(/C=C4N=C1C(CCC(N)=O)C\4(C)C)[C@@H](CCC(N)=O)[C@]\3(C)CC(N)=O)[C@@H](CCC(N)=O)[C@]2(C)CC(N)=O.CC(=O)O.[Co] (some centres not stated)
not listed: [1]
inactive: all other assays above

CC(=O)N[C@H]1[C@H](O[C@@H]2c3ccc(c(Cl)c3)Oc3cc4cc(c3O[C@@H]3O[C@H](CO)[C@@H](O)[C@H](O)C3C)Oc3ccc(cc3Cl)C[C@H]3NC(=O)[C@@H](N)c5ccc(O)c(c5)Oc5cc(O)cc(c5)[C@H](NC3=O)C(=O)N[C@H]4C(=O)N[C@H]3C(=O)N[C@@H]2C(=O)N[C@@H](C(=O)O)c2cc(O)cc(O[C@H]4O[C@H](CO)[C@@H](O)C(O)[C@@H]4O)c2-c2cc3ccc2O)O[C@H](CO)[C@@H](O)[C@@H]1O (some centres not stated)
not listed: [1]
inactive: all other assays above
